In the supplement of paper PMC8728848:
The full list was thinned out, with the strongest signals kept by preference.

Legend:
Assay in all cases: glycan array binding signal (z-score within array); higher = stronger binding
Conditions in all cases: glycan notation: IUPAC condensed, linker removed
[1] = molecular target: Fuc(a1-2)Gal(b1-3)GalNAc
Summary of the method: (§1)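 From the Consortium for Functional Glycomics database, 3228 arrays were curated, keeping only those whose protein sequence was available. Binding is given as a within-array Z-score averaged across arrays sharing a protein sequence and across linkers. Negative Z-scores can be read as non-binding.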

[2] = molecular target: Fuc(a1-2)Gal(b1-3)GalNAc(b1-3)Gal(a1-4)Gal(b1-4)Glc
Summary of the method: as §1

[3] = molecular target: Fuc(a1-2)Gal(b1-4)GlcNAc(b1-3)Gal(b1-4)GlcNAc
Summary of the method: as §1

[4] = molecular target: Gal(a1-4)Gal(b1-4)Gal
Summary of the method: as §1

[5] = molecular target: Gal(a1-4)Gal(b1-4)GalNAc
Summary of the method: as §1

[6] = molecular target: Gal(b1-3)GalNAc(b1-3)Gal(b1-4)Glc
Summary of the method: as §1

[7] = molecular target: Gal(b1-4)Glc6S
Summary of the method: as §1

[8] = molecular target: Gal(b1-4)GlcNAc(b1-3)GalNAc
Summary of the method: as §1

[9] = molecular target: Gal6S(b1-4)Glc
Summary of the method: as §1

[10] = molecular target: Man(a1-2)Man(a1-2)Man(a1-3)[Man(a1-2)Man(a1-6)[Man(a1-3)]Man(a1-6)]Man(b1-4)GlcNAc(b1-4)GlcNAc
Summary of the method: as §1

[11] = molecular target: Man(a1-3)[Man(a1-6)]Man
Summary of the method: as §1

[12] = molecular target: Neu5Ac(a2-3)Gal(b1-3)GalNAc6S
Summary of the method: as §1

[13] = molecular target: Neu5Ac(a2-3)Gal(b1-4)GlcNAc(b1-3)Gal(b1-4)[Fuc(a1-3)]GlcNAc
Summary of the method: as §1

[14] = molecular target: Neu5Ac(a2-3)GalNAc
Summary of the method: as §1

[15] = molecular target: Neu5Gc(a2-6)Gal(b1-4)GlcNAc
Summary of the method: as §1

[16] = molecular target: Fuc(a1-2)[Gal(a1-3)]Gal(b1-3)GlcNAc
Summary of the method: as §1

[17] = molecular target: Fuc(a1-2)[GalNAc(a1-3)]Gal(b1-4)[Fuc(a1-3)]GlcNAc
Summary of the method: as §1

[18] = molecular target: Fuc(a1-3)[Gal(b1-4)]GlcNAc(b1-3)Gal(b1-3)[Fuc(a1-4)]GlcNAc
Summary of the method: as §1

[19] = molecular target: Fuc(a1-3)[Gal(b1-4)]GlcNAc(b1-4)Gal(b1-4)[Fuc(a1-3)]GlcNAc
Summary of the method: as §1

[20] = molecular target: Fuc(b1-3)GlcNAc
Summary of the method: as §1

[21] = molecular target: Gal(a1-3)[Gal(a1-4)]Gal(b1-4)GlcNAc
Summary of the method: as §1

[22] = molecular target: Gal(b1-3)[Fuc(a1-4)]GlcNAc(b1-3)Gal(b1-4)[Fuc(a1-3)]GlcNAc
Summary of the method: as §1

[23] = molecular target: Gal(b1-4)GalNAc(b1-3)[Fuc(a1-2)]Gal(b1-4)GlcNAc
Summary of the method: as §1

[24] = molecular target: Gal(b1-4)GlcNAc(b1-3)Gal(b1-4)GlcNAc(b1-3)Gal(b1-4)GlcNAc
Summary of the method: as §1

[25] = molecular target: Gal(b1-4)GlcNAc(b1-3)[Gal(b1-4)GlcNAc(b1-6)]GalNAc
Summary of the method: as §1

[26] = molecular target: Gal3S(b1-3)GalNAc
Summary of the method: as §1

[27] = molecular target: Gal3S(b1-4)Glc6S
Summary of the method: as §1

[28] = molecular target: Gal3S6S(b1-4)GlcNAc
Summary of the method: as §1

[29] = molecular target: GalNAc(a1-3)GalNAc
Summary of the method: as §1

[30] = molecular target: GlcNAc(a1-3)Gal(b1-4)GlcNAc
Summary of the method: as §1

[31] = molecular target: GlcNAc(b1-3)[GlcNAc(b1-4)][GlcNAc(b1-6)]GlcNAc
Summary of the method: as §1

[32] = molecular target: Man(a1-2)Man(a1-2)Man(a1-3)[Man(a1-2)Man(a1-3)[Man(a1-2)Man(a1-6)]Man(a1-6)]Man(b1-4)GlcNAc(b1-4)GlcNAc
Summary of the method: as §1

[33] = molecular target: Neu5Ac(a2-3)Gal(b1-3)GlcNAc(b1-3)Gal(b1-4)GlcNAc
Summary of the method: as §1

[34] = molecular target: Neu5Ac(a2-3)Gal(b1-4)GlcNAc6S
Summary of the method: as §1

[35] = molecular target: Neu5Ac(a2-3)[Neu5Ac(a2-6)]GalNAc
Summary of the method: as §1

[36] = molecular target: Neu5Ac(a2-8)Neu5Ac(a2-8)Neu5Ac(a2-3)[GalNAc(b1-4)]Gal(b1-4)Glc
Summary of the method: as §1

B1: RNase 1 (Bos taurus), P61823 (protein)
chain: MALKSLVLLSLLVLVLLLVRVQPSLGKETAAAKFERQHMDSSTSAASSSNYCNQMMKSRNLTKDRCKPVNTFVHESLADVQAVCSQKNVACKNGQTNCYQSYSTMSITDCRETGSSKYPNCAYKTTQANKHIIVACEGNPYVPVHFDASV
glycan array binding signal (z-score) [1]: -0.157
glycan array binding signal (z-score) [2]: 1.93
glycan array binding signal (z-score) [3]: -0.225
glycan array binding signal (z-score) [4]: 7.93
glycan array binding signal (z-score) [5]: 8.87
glycan array binding signal (z-score) [6]: 0.641
glycan array binding signal (z-score) [7]: -0.14
glycan array binding signal (z-score) [8]: -0.22
glycan array binding signal (z-score) [9]: -0.073
glycan array binding signal (z-score) [10]: -0.153
glycan array binding signal (z-score) [11]: -0.147
glycan array binding signal (z-score) [12]: -0.195
glycan array binding signal (z-score) [13]: -0.22
glycan array binding signal (z-score) [14]: -0.24
glycan array binding signal (z-score) [15]: -0.201

B2: Tim-4 (Mus musculus), Q6U7R4 (protein)
chain: MSKGLLLLWLVTELWWLYLTPAASEDTIIGFLGQPVTLPCHYLSWSQSRNSMCWGKGSCPNSKCNAELLRTDGTRIISRKSTKYTLLGKVQFGEVSLTISNTNRGDSGVYCCRIEVPGWFNDVKKNVRLELRRATTTKKPTTTTRPTTTPYVTTTTPELLPTTVMTTSVLPTTTPPQTLATTAFSTAVTTCPSTTPGSFSQETTKGSAFTTESETLPASNHSQRSMMTISTDIAVLRPTGSNPGILPSTSQLTTQKTTLTTSESLQKTTKSHQINSRQTILIIACCVGFVLMVLLFLAFLLRGKVTGANCLQRHKRPDNTEDSDSVLNDMSHGRDDEDGIFTL
glycan array binding signal (z-score) [1]: -0.114
glycan array binding signal (z-score) [16]: 0.285
glycan array binding signal (z-score) [17]: 0.089
glycan array binding signal (z-score) [18]: 0.006
glycan array binding signal (z-score) [19]: -0.188
glycan array binding signal (z-score) [20]: -0.139
glycan array binding signal (z-score) [21]: -0.083
glycan array binding signal (z-score) [22]: -0.25
glycan array binding signal (z-score) [23]: -0.661
glycan array binding signal (z-score) [24]: -0.396
glycan array binding signal (z-score) [25]: -0.345
glycan array binding signal (z-score) [26]: 2.34
glycan array binding signal (z-score) [27]: 1.82
glycan array binding signal (z-score) [28]: 1.9
glycan array binding signal (z-score) [29]: -0.157
glycan array binding signal (z-score) [30]: -0.514
glycan array binding signal (z-score) [31]: 1.75
glycan array binding signal (z-score) [32]: 0.032
glycan array binding signal (z-score) [33]: -0.953
glycan array binding signal (z-score) [34]: -0.51
glycan array binding signal (z-score) [35]: -0.437
glycan array binding signal (z-score) [36]: 1.32
